Bioassay records: PubChem, Sanford-Burnham Center for Chemical Genomics
Most compounds without a hit are left out; they make up all but 31% or so of the library.
PLAP act = activates human placental alkaline phosphatase; 96,000 compounds, 1.2% hits; purified PLAP enzyme, luminescent substrate read-out; stronger effect = higher value; activation fold at 20 µM; in the data active means activation fold above about 2
CYP2C9 activ = activators of human CYP2C9; P11712; recombinant CYP2C9, luciferin-H conversion, luminescence; stronger effect = higher value; factor 1 = untreated enzyme, 0 = blocked; activation factor at 5 µM; 96,000 compounds, 1.4% hits; AID 1024;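 active means activation factor of 2 or more for CYP2C9 at a 5 µM dose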
CYP2C9 inh = inhibitors of human CYP2C9; AID 777; CYP2C9 Supersomes, luciferin-H conversion, luminescence; P11712; 96,000 compounds, 20% hits; inhibition, % at 5 µM;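 active means blocking of liver enzyme CYP2C9 beyond about 50% at 5 µM, limit read from the data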
CYP2C19 inh = human CYP2C19 inhibition; 96,000 compounds, 21% hits; P33261; inhibition, % at 5 µM; CYP2C19 Supersomes, luciferin-H EGE luminescence, 30 min; AID 778;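 active means CYP2C19 inhibition above a set limit at 5 µM in the primary screen, cut at about 50% in these data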
Target sequence (P33261 whole entry, looked up): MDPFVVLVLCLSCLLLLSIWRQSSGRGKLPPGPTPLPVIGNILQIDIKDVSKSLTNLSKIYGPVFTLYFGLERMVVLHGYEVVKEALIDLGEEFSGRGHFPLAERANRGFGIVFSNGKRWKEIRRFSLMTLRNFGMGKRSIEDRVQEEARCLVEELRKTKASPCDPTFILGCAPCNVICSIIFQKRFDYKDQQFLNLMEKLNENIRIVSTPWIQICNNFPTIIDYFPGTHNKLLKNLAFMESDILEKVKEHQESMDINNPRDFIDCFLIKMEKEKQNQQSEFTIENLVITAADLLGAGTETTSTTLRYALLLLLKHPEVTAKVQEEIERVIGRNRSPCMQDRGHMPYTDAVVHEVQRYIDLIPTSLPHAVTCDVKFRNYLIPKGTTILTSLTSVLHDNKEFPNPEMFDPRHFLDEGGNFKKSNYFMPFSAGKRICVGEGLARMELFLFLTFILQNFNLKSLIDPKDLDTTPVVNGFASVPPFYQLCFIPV
CYP2C19 act = increases human CYP2C19 enzyme activity; P33261; activation factor at 5 µM; recombinant CYP2C19, luciferin-H EGE luminescence; stronger effect = higher value; 0 = fully inhibited enzyme, 1 = untreated enzyme; 96,000 tested, under 10 active;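 active means activation factor of at least 2 at 5 µM in the primary screen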
Numbers stand for hits; n = inactive.

SMILES | PLAP act | CYP2C9 activ | CYP2C9 inh | CYP2C19 inh | CYP2C19 act
Cc1cccc(NCc2nc3ccccc3n2C)c1 | n | n | n | n | n
CCOC(=O)c1[nH]c2cc3c(cc2c1CCCN1C(=O)c2ccccc2C1=O)OCCO3 | n | n | n | n | n
CCc1ccc(NC(=O)CNS(=O)(=O)c2c(C)noc2C)cc1 | n | n | 51 | n | n
COC(=O)CN1C(=O)C(O)(CC(=O)c2ccc(C)o2)c2ccccc21 (configuration not stated) | n | n | n | n | n
CCc1nn(C(C)C(=O)Nc2cccc(C)c2C)c(=O)c2cc3occc3n12 (configuration not stated) | n | n | 66 | 71 | n
CCOC(=O)c1ccccc1NC(=O)c1ccccc1SC | n | n | n | n | n
CCCn1c(=O)[nH]c(=O)c2c1nc(-c1ccc(OC(F)F)c(OC)c1)n2CCOC | n | n | 53.9 | n | n
Cc1onc(-c2ccccc2Cl)c1C(=O)Nc1cccc2cccnc12 | n | n | n | 76 | n
CCS(=O)(=O)N1CCN(S(=O)(=O)c2ccccc2)CC1 | n | n | n | n | n
COc1ccc(CNC(=O)/C=C/c2cc([N+](=O)[O-])ccc2OC(F)F)cc1OC | n | 2.1 | n | n | n
O=C(Cc1ccc(-n2cccc2)cc1)NC1CCCCC1 | n | n | 68.8 | 55.4 | n
CCOC(=O)N1CCN(C(=O)c2oc3ccc(S(=O)(=O)N4CCCCC4)cc3c2C)CC1 | n | n | n | n | n
CCC(C)NS(=O)(=O)c1ccc(OCC(=O)NCc2ccco2)cc1 (configuration not stated) | n | n | n | n | n
c1nc(N2CCC3(CC2)OCCO3)c2c3c(sc2n1)CCCC3 | n | n | 63 | 85 | n
CCn1c(SCC(=O)N2CCCc3ccccc32)nnc1-c1c[nH]c2ccccc12 | n | n | n | 75.7 | n
CC(c1cccnc1)N(CCN(C)C)C(=O)Nc1ccc(Cl)cc1 (configuration not stated) | n | n | n | n | n
CNC(=O)c1nc(C)n(-c2cc(Cl)ccc2Cl)n1 | n | n | n | n | n
CCOc1cc(/C=N\NC(=O)c2ccc(NC(=O)CC)cc2)ccc1OC(=O)c1ccccc1 | n | n | n | n | n
O=C1OC(c2ccccc2)C2(CCCC2)C(=O)C12CCCC2 (configuration not stated) | n | n | n | n | n
C=CCOc1nc2c(c(=O)n(C)c(=O)n2C)n1C | n | n | n | n | n
CCCS(=O)(=O)N1CCN(c2ccccc2F)CC1 | n | n | n | 68 | n
COc1ccc(OC)c(C2CC(=O)N3CN(c4cccc(Cl)c4)CSC3=C2C#N)c1 (configuration not stated) | n | n | 90 | 70 | n
O=C(NC1CCCCC1)N1CCN(CCc2ccccc2)CC1 | n | n | n | n | n
O=C(c1ccc(Cl)nc1)N1CCc2ccccc2C1 | n | n | n | 98.0 | n
O=C(CCC(=O)c1cccs1)Nc1ccc(F)c(F)c1F | n | n | n | 65.8 | n
SMILES | PLAP act | CYP2C9 activ | CYP2C9 inh | CYP2C19 inh | CYP2C19 act
Cc1ccc(S(=O)(=O)N2CCC(C(=O)NCCc3ccccc3)CC2)cc1 | n | n | n | n | n
CCOC(=O)C(C)n1cnc2c(oc3ccccc32)c1=O (configuration not stated) | n | n | n | n | n
Cn1c(SCc2cc(=O)n3cc(Br)ccc3n2)nnc1C1COc2ccccc2O1 (configuration not stated) | n | n | 53.6 | n | n
Cc1ccc(NC(=O)c2cc(S(=O)(=O)N3CCC4(CC3)OCCO4)ccc2F)cc1 | n | n | n | n | n
CCc1nccn1S(=O)(=O)c1cc(Br)ccc1OC | n | n | n | 97 | n
COc1cc(C2C(C#N)=C(N)Oc3n[nH]c(C)c32)ccc1OC(=O)c1ccccc1 (configuration not stated) | n | n | n | n | n
COC(=O)COc1ccc(S(=O)(=O)Nc2ccccc2C(=O)OC)cc1 | n | 2 | n | 96 | n
O=C(OCC1CC(c2ccccn2)=NO1)c1ccc(Br)cc1 (configuration not stated) | n | n | 82 | 77 | n
Cn1c(=O)c2c(nc(N3CCCCCC3)n2Cc2cccc3ccccc23)n(C)c1=O | n | n | 90 | 76 | n
COc1ccc(OC)c(N=c2ssnc2Cl)c1 | n | n | 94 | 64 | n
CS(=O)(=O)N1CCN(C(=O)c2ccccc2)C1 | n | n | n | n | n
CC(NC(=O)c1ccccc1NS(C)(=O)=O)c1ccccc1 (configuration not stated) | n | n | 73 | 62 | n
Cc1cccc(C)c1-n1c(C)cc(/C=N\Nc2ccc([N+](=O)[O-])cn2)c1C | n | n | n | n | n
Cc1ccc2[nH]c(-c3cccc(N)c3)cc2c1 | n | n | n | n | n
Fc1cccc(F)c1CN1CCN(c2ncccn2)CC1 | n | n | n | 79.1 | n
O=C(COc1ccccc1Cl)NC(=S)Nc1cccc(NC(=O)c2ccccc2Cl)c1 | n | n | 67 | n | n
CCN(Cc1ccccc1)S(=O)(=O)c1nc2nc(C)c(C)c(C)n2n1 | n | n | n | n | n
Cc1sc(N/N=C/C=C/c2ccccc2)nc1-c1ccccc1 | n | n | n | n | n
CC1=[N+]([O-])C(C)(C)C(C)N(O)C1=O (configuration not stated) | n | n | n | n | n
COc1ccc(CNC(=O)C(c2cccs2)N(C(=O)c2csnn2)C2CC2)cc1 (configuration not stated) | n | n | n | n | n
Cc1ccc(OCC(=O)N/N=C/c2cn[nH]c2-c2ccc(Cl)c(Cl)c2)cc1 | n | n | 52 | n | n
O=C1C2C(c3ccccc3)C=CC(c3ccccc3)C2C(=O)N1CCCO (configuration not stated) | n | n | 82 | 82 | n
CCc1c(C)nc(SC)n(CC#N)c1=O | n | n | n | n | n
O=S(=O)(Cc1ccccc1Cl)N1CCN(Cc2ccc3c(c2)OCO3)CC1 | n | n | n | 94 | n
CC(C(=O)OCC(=O)Nc1ncc(Cl)cc1Cl)N1C(=O)c2ccccc2C1=O (configuration not stated) | n | n | n | n | n
SMILES | PLAP act | CYP2C9 activ | CYP2C9 inh | CYP2C19 inh | CYP2C19 act
CCOC(=O)C1(C)NC(c2ccc(N(C)C)cc2)C2C(=O)N(c3ccc(OC)cc3)C(=O)C21 (configuration not stated) | n | n | n | 57 | n
OC(CN1CCN(c2ccccc2)CC1)c1ccc2c(c1)CCN2 (configuration not stated) | n | n | n | n | n
COc1ccc(OCCC(=O)Nc2cc(C)on2)cc1 | n | n | n | 63.4 | n
CCOc1ccc(C(C)=O)cc1CSc1nnc(-c2ccoc2C)n1N | n | n | 74 | 86 | n
COc1ccc(C(NC(=O)CC(C)C)NC(=O)CC(C)C)cc1OC | n | n | n | n | n
COC(=O)C1=C(C)N(c2ccc(F)cc2)C(=O)C1 | n | n | n | 60 | n
COc1ccc(-c2nc3c(n2O)CCCC3=O)cc1OC | n | n | n | n | n
Cc1ccc(Cn2c(SCC(=O)N/N=C/c3ccc(C)o3)nc3ccccc32)cc1 | n | n | n | n | n
CC1=C(C(=O)OC(C)C)C(C2CC=CCC2)NC(=O)N1 (configuration not stated) | n | n | n | 65 | n
